This note sets out measurements from PubChem BioAssay (NCATS).

Records with an inconclusive call do not appear. Where a call stands in place of a potency, no number is given. Active and inactive are the calls of the source. Calls come from the whole dose curve.
Potency is the fitted concentration of half-maximal effect.

In this assay the target is Atrial natriuretic peptide receptor 1 (Homo sapiens) (UniProt P16066). In words: Natriuretic polypeptide receptor (hNpr1) antagonism - Pilot CMLD screen (AID 1347052). The following applies: HEK293 hNpr1 GloSensor cGMP luminescence, ANP-stimulated; series mostly up to 9.22 µM. The protocol: In order to identify small molecular compounds that inhibit the hNpr1 receptor we developed a high-throughput assay to measure inhibition of the guanylate cyclase activity of the receptor. cGMP production was measured using a circular permutated Firefly luciferase (FLuc) enzyme functionally linked to the cGMP binding domain of human phosphodiesterase 5 (GloSensor technology pGS-40F, (Fan, F. et al. 2008). The cGMP-sensor was expressed in human embryonic kidney 293 (HEK-293) cells and FLuc activity was measured after stimulation with hNrp agonist peptide. hNrp agonists activates the receptor's associated guanylyl cyclase (GC) domain producing cGMP which then binds to the GloSensor resulting in FLuc activation, the enzymatic activity of which can be measured as bioluminescence with addition of luciferin substrate.
Chain of Atrial natriuretic peptide receptor 1 (Homo sapiens) (P16066 whole entry, looked up, the tested form may be a part): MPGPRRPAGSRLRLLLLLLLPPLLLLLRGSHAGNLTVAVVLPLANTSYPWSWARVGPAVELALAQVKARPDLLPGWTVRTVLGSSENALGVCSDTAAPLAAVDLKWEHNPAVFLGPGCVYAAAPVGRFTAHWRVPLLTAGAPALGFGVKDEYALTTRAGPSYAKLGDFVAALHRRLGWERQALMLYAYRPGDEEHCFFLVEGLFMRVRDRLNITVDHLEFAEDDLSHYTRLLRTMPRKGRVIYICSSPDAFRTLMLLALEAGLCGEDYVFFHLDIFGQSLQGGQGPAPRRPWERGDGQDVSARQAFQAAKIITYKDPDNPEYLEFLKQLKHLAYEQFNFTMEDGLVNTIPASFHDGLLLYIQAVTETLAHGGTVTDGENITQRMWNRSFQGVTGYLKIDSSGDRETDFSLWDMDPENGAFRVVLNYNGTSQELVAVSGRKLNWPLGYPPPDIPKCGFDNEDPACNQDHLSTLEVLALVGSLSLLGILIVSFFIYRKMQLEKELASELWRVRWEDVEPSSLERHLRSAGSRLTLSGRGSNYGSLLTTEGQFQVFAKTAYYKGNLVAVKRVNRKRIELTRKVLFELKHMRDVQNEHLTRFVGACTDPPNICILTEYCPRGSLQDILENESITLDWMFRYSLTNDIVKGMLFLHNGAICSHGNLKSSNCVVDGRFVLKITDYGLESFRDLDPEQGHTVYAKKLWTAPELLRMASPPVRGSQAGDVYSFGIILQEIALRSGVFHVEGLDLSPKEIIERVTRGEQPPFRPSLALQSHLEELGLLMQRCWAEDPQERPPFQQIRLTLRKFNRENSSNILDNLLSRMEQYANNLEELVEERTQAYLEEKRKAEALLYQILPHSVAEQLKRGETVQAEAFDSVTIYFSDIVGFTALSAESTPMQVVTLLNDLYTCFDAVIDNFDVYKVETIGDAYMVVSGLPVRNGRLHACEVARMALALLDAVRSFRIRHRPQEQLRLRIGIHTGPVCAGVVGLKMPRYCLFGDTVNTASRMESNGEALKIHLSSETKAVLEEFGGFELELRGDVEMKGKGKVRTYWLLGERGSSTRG
This assay was initially piloted by testing with a small library of specialty compounds.
PROTOCOL TABLES (as described by Inglese J, Shamu CE and Guy RK. 2007)
SEQUENCE No. (e.g., 1, 2, 3, etc.); […] (e.g., Cells, Incubation, Reagent, etc.); VALUE and DESCRIPTION.
1. Cells. Seed 1500 HEK293 cGMP-sensor cells expressing hNpr1 per well in 4uL into Greiner 1536-well white/solid bottom high base, tissue culture-treated plates.
2. Incubation. Incubate plated cells at 37C in 5% CO2, 95% RH overnight.
3. Reagent. Add 1uL per well GloSensor reagent from Promega (2% final concentration) or CO2 independent media vehicle control to respective columns of Greiner 1536-well plates.
4. Incubation. Incubate plated cells at room temperature for 2 h, protect from light.
5. Compounds. Library compounds and A-71915 control added at 23 nL per well, transferred by Pin Tool.
6. Incubation. Incubate plated cells for 30 min. at room temperature, protect from light.
7. Detector. GloSensor baseline pre-read luminescence measured using CCD-based camera (Viewlux).
8. Compound. Add 1uL of hNppA peptide to 0.1 nM final concentration to stimulate hNpr1 or CO2 independent media as vehicle control.
9. Incubation. Incubate treated cells at room temperature for 20 min., protect from light.
10. Detector. GloSensor post-hNppA luminescence measured using CCD-based camera (Viewlux).
NOTES (numbers refer to Sequence numbers above)
1. HEK293 cells expressing hNpr1 and GIP/pGS-40F grown to 85-95% confluence (48-72 h) in T175 culture flasks (CO2 independent media supplemented with 10% FBS, 1% Pen/Strep antibiotics and 1 ug/mL puromycin). Trypsinize and harvest cells from T175 culture flasks and filter through 40 um cell strainer. Cells counted with Invitrogen Countess (30,000,000 - 50,000,000 cells/flask). Cells diluted to a final concentration of 375 cells/uL in CO2 independent media and a Millipore multidrop used to dispense 1500 cells per well (4uL/well) into 13 1536-well Greiner White/Solid bottom, high base tissue-culture treated (TC) plates and one Aurora 1536-well Black/Clear bottom, low base, TC plate (for visual inspection of cell health throughout the duration of the assay).
2. Cells incubated overnight at ambient temperature, 24 h. at 37C in 95% RH incubator protected from light, covered with metal lid with gas-exchange holes.
3. Prepare GloSensor Reagent (Promega): Reconstitute GloSensor luciferase substrate by adding 8.2mL Hepes buffer to 250mg substrate, mix well, protect from light and stored at -80C. Prepare a fresh 12% GloSensor solution in CO2 independent supplemented plating media (see above). Mix well and store at ambient temperature, protected from light. 1uL 12% GloSensor Luciferase Reagent added (2% final concentration) to respective columns of 13 x 1536-well Greiner plate with BioRaptr, 1uL CO2 independent plating media added to respective columns as vehicle control with BioRaptr.
4. Cells incubated for 2 h. at ambient temperature, protected from light with metal lid with gas-exchange holes.
5. A-71915 stock solution prepared (10 mM in DMSO). […]
Take `C[C@@H]1CC[C@H]2C(=O)O[C@@H](COc3ccc(C(C)(C)C)cc3)CN2[C@H]1c1ccc(Br)cc1`: the Potency entry was “inactive”. On to `C=CCOC(=O)NC(c1ccc(F)c(F)c1)C(C(C)=O)C(=O)OC` (stereo not given), for which the Potency result was “inactive”. Take `CCCCc1cc2c(cn1)C(=O)C(C)(OC(C)=O)C(=O)C2` (stereo not given): the Potency result is “inactive”.

For the compound `CCN1C(=NCCCOC(C)C)NC(c2ccccc2)C(C(=O)OC)=C1C` (stereo not given), the Potency result was “inactive”.

As to `COc1cc(OC)c2c(c1)OC1Cc3cc(OC)c(OC)cc3C2O1` (stereo not given), the Potency result was “inactive”. In the case of `C[C@@H]1CC[C@H]2C(=O)N(Cc3ccc(Cl)cc3)C[C@@H](O)CN2[C@@H]1c1ccc(Br)cc1`, the Potency result was “inactive”. Turning to `C[C@@H]1CC[C@H]2C(=O)N(Cc3cccc([N+](=O)[O-])c3)C[C@@H](O)CN2[C@@H]1c1ccc(Br)cc1`, the Potency result is “inactive”. As for `CCN1C(=NCc2ccc3c(c2)OCO3)N[C@@H](c2ccccc2)[C@H](C(=O)OC)[C@H]1C`, the Potency entry was “inactive”. For `C[C@@H]1CC[C@H]2C(=O)N(Cc3ccc(Cl)cc3)C[C@@H](O)CN2[C@@H]1c1cccc(Br)c1`, the Potency result is “inactive”. Turning to `CCN1C(=O)[C@@H]2[C@H]3[C@H](O)[C@H](O)CC(=NO[C@H](C)c4cn([C@@H]5COC[C@@H]5O)nn4)[C@@H]3CC[C@H]2C1=O`, the Potency result is “inactive”. For the compound `O=C1Nc2cccc(Br)c2[C@@]12O[C@H](COc1ccccc1)CC1=CCCC12` (stereo not given in full), the Potency entry is “inactive”.

Take `C[C@@H]1CC2=CCCC2[C@]2(O1)C(=O)N(Cc1ccc(Br)cc1)c1cccc(Br)c12` (stereo not given in full): the Potency result was “inactive”. With `COc1ccc(-c2nc3c(c4c2C[C@H](c2ccccc2)OC4)CN(C(=O)c2ccco2)CC3)c(C)c1`, the Potency result was “inactive”. The entry for `C=CC[C@@]1(C(=O)OC)C=C[C@@H](C)[C@H](c2ccccc2Br)N1C(=O)C(F)(F)F` is “inactive”; for `COC(=O)[C@H](Cc1ccccc1)NC(=O)O[C@@H]1C(=O)c2cc(Br)ccc2O[C@H]1c1ccc2c(c1)OCO2` it is “inactive”; for `C=CCN1c2ccccc2[C@]23C[C@@H](C(=O)OC)N(C(=O)c4cccs4)C2=NC(C(=O)OC)=C(C(=O)OC)[C@H]13` it is “inactive”. For `CCN1C(=O)NC(c2cccs2)C(C(C)=O)=C1C` (stereo not given) the value was “inactive”; for `COC(=O)c1cc(C(=O)OC)n2ccc3cc(OC)c(OC)cc3c12`, 531 nM (active); for `COc1ccc(O[C@H]2C=C[C@@H](c3ccccc3)O[C@H]2COC(=O)CCC(C)=NOC[C@@H](O)COCc2ccco2)cc1`, “inactive”. `COC(=O)C1=C2C=C(C)CC(C)N2C(=O)NC1c1ccccc1` (stereo not given): the Potency entry is “inactive”. The entry for `CCOC(=O)OC[C@H]1O[C@H](c2cc(C)cc(C)c2)C=C[C@H]1OC(=O)OCC` is “inactive”; for `c1ccc(-c2nc(-c3ccccc3)c(NC3CCCCC3)o2)cc1` it is “inactive”; for `C[C@@H]1C=CCC(=O)N[C@@H](c2ccc3ccccc3c2)[C@H](C)C=CCC(=O)N[C@@H]1c1ccc2ccccc2c1` it is “inactive”. Regarding `COC(=O)[C@H](Cc1ccccc1)NC(=O)O[C@@H]1C(=O)c2cc(OC)ccc2O[C@H]1c1ccc(OC)c(Br)c1`, the Potency result was “inactive”. As to `CCN1C(=O)N[C@@H](c2ccccc2)[C@@H](C(=O)OC)[C@H]1C`, the Potency result was “inactive”. On to `COc1ccc2c(c1)O[C@@H](c1ccc3c(c1)OCO3)[C@H](OC(=O)Nc1ccc(OC(F)F)cc1)C2=O`, for which the Potency entry was “inactive”. Turning to `O=C(N[C@H](c1cccc(Br)c1)[C@@H]1CCCC=C1c1ccccc1)C(F)(F)F`, the Potency entry was “inactive”. For `C[C@H]1Cc2c(-c3ccccc3)nc3c(c2CO1)CN(C(=O)c1cccnc1)CC3`, the Potency result was “inactive”.

Turning to `O[C@H](CC#CCOc1ccccc1)COCc1ccccc1`, the Potency result was “inactive”. The entry for `COC(=O)CCCC1=CC2=C(c3ccccc3)C(=O)C(C)(OC(=O)C3CCCC3)C(=O)C2=CN1C1CCCCC1` (stereo not given) is “inactive”; for `CCN1C(=NCc2ccccc2)N[C@@H](c2ccccc2)[C@H](C(=O)OC)[C@H]1C` it is “inactive”. For `COC(=O)N[C@H](C[N+](=O)[O-])c1cccc(C)c1`, the Potency entry is “inactive”. For `C=CCCC1(C(=O)c2ccccc2)C(=O)C(CC=C(C)C)=C(OC)C(CC=C(C)C)(CCC=C(C)C)C1=O` (stereo not given) the value was “inactive”; for `COc1cccc2c1C1(CCCCC1)CC2NC(=O)C(F)(F)F` (stereo not given), “inactive”; for `CCN1C(=NCCc2cccnc2)NC(CCc2ccccc2)C(C(=O)OC)=C1C` (stereo not given), “inactive”. As for `COC(=O)C1=C(C)N(Cc2ccccc2)C(=NCC2CC2)NC1c1cccc(C(F)(F)F)c1` (stereo not given), the Potency entry was “inactive”. Turning to `COC(=O)C1=C(C(=O)OC)[C@@H]2N(C)c3ccccc3[C@@]23CCC(=O)N(Cc2cc(OC)c(OC)c(OC)c2)C3=N1`, the Potency entry is “inactive”. `COc1ccc(-c2nc3c(c4c2C[C@H](c2ccccc2)OC4)CN(C(=O)Nc2cccc(C#N)c2)CC3)c(C)c1`: the Potency entry is “inactive”. Turning to `C[C@@H]1C(c2ccccc2)=Cc2[nH]c(=O)[nH]c2C[C@@H]1C(=O)N1CCCC1`, the Potency entry was “inactive”. The entry for `CCCCC#C[C@@H]1C=C[C@H](Oc2ccc(C(=O)OC)cc2)[C@@H](COC(=O)OCC)O1` is “inactive”.
